Molecules are shown by their SMILES. Inconclusive results are not listed. The source made the active and inactive calls. The call rests on the fitted dose curve; in most records, active means well fitted inhibition curve with a large enough effect; inconclusive means small, poorly fitted or top-dose-only effect; inactive means no such curve, though single readings can be large or run the other way.

For the assay, the target named is Cytochrome P450 3A4 (Homo sapiens) (UniProt P08684). The assay is described as follows: qHTS Assay for Inhibitors and Substrates of Cytochrome P450 3A4 (AID 884). Further: nearly all actives have a fitted effect of over 50% in size. The conditions noted are these: recombinant CYP3A4, Luciferin-PPXE luminescence; series mostly up to 57.1 µM. As for the experimental part: NIH Molecular Libraries Screening Centers Network [MLSCN]
Sequence of Cytochrome P450 3A4 (Homo sapiens) (P08684 whole entry, looked up): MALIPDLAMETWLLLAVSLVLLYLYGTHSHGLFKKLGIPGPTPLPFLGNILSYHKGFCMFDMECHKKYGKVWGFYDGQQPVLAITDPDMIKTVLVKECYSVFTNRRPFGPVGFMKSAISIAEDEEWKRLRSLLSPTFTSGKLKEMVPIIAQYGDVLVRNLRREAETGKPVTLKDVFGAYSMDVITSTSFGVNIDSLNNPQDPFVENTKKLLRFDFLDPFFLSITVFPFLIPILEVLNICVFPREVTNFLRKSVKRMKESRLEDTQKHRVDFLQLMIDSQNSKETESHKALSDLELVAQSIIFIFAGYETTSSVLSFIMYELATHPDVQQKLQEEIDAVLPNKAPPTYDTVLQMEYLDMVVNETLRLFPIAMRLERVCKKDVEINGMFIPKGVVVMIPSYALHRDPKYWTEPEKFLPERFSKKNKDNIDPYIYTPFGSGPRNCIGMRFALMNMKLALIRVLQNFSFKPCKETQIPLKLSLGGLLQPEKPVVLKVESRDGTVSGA
NIH Chemical Genomics Center [NCGC]
The P450 gene superfamily is involved in the metabolism and clearance of xenobiotics. This assay used human CYP3A4 to measure the dealkylation of luciferin-6' phenylpiperazinylyl (Luciferin-PPXE; […]) to luciferin. The luciferin is then measured by luminescence after the addition of a luciferase detection reagent. Luciferin-PPXE concentration in the assay was equal to its KM for CYP3A4. Inhibitors and some substrates limit the production of luciferin, and decrease measured luminescence.
NCGC Assay Protocol Summary:
Two uL of enzyme and substrate mix (final concentrations: 20nM CYP3A4, 25uM Luciferin-PPXE, 200mM KPO4) were dispensed into a white, solid bottom 1536-well microtiter plate. 23nL of compound was transferred by a pin tool. The plate was incubated at RT for 10 min. Two uL of an NADPH regeneration solution (Promega supplied reagent) was dispensed and the reaction was allowed to continue for 60 min at RT. Then the reaction was stopped by reconstituted luciferin detection buffer. After another 20 min of incubation the plate was read on the ViewLux (Perkin Elmer) at 60 sec exposure and 2x2 binning. This protocol was carried out with Promega-Glo reagents and further information can be found at http://www.promega.com/tbs/tb325/tb325.pdf. Data were normalized to the to AC100 inhibition (57 uM ketoconazole).
Keywords: P450, CYP3A4, Luciferase, MLSMR, MLSCN, NIH Roadmap, qHTS, NCGC
A general note: qHTS replaces the single test concentration by a dilution series.
On to `CC(=O)CC(c1ccccc1)c1c(O)c2ccccc2oc1=O` (configuration not stated), for which the result was inactive.

As for `NS(=O)(=O)c1cc2c(cc1Cl)NC(C(Cl)Cl)NS2(=O)=O` (configuration not stated), the result was inactive.

For `O=C(O)c1cc(=O)[nH]c(=O)[nH]1`, the result was inactive.

As for `COc1ccc(C(=O)CC(=O)c2ccc(C(C)(C)C)cc2)cc1`, the outcome was inactive.

For the molecule `CN(C)CCc1c[nH]c2ccc(CS(=O)(=O)N3CCCC3)cc12`, the result was inactive.

As to `COc1cnc(NS(=O)(=O)c2ccc(N)cc2)nc1`, the result was inactive.

`COC(=O)Nc1nc2ccc(Sc3ccccc3)cc2[nH]1`: the outcome was inactive.

With `CCn1cc(C(=O)O)c(=O)c2cc(F)c(N3CCNCC3)nc21`, the result was inactive.

Consider `Nc1nc(N)c2nc(CNc3ccc(C(=O)NC(CCC(=O)O)C(=O)O)cc3)cnc2n1` (configuration not stated), for which the result was inactive.

For `Cc1nnc(NS(=O)(=O)c2ccc(N)cc2)s1`, the outcome was inactive.

Take `Nc1ccc(S(=O)(=O)Nc2ccccn2)cc1`: the result was inactive.

As to `Cc1ncc([N+](=O)[O-])n1CCO`, the outcome was inactive.

On to `Cc1ccnc2c1NC(=O)c1cccnc1N2C1CC1`, for which the outcome was inactive.

Turning to `CCc1c2c(nc3ccc(OC(=O)N4CCC(N5CCCCC5)CC4)cc13)-c1cc3c(c(=O)n1C2)COC(=O)[C@]3(O)CC`, the outcome was inactive.

Turning to `COc1c(N2CCNC(C)C2)c(F)cc2c(=O)c(C(=O)O)cn(C3CC3)c12` (configuration not stated), the outcome was inactive.

As to `CNS(=O)(=O)Cc1ccc2[nH]cc(CCN(C)C)c2c1`, the outcome was inactive.

Take `Cn1c(=O)c2c(ncn2CC(O)CO)n(C)c1=O` (configuration not stated): the result was inactive.

As for `COc1ccc2c(c1)c(CC(=O)OCC(=O)O)c(C)n2C(=O)c1ccc(Cl)cc1`, the outcome was inactive.

With `COc1ccccc1OCC(O)COC(N)=O` (configuration not stated), the outcome was inactive.

Turning to `CC(=O)[C@H]1CC[C@H]2[C@@H]3CCC4=CC(=O)CC[C@]4(C)[C@H]3CC[C@]12C`, the outcome was inactive.

On to `COC(=O)Nc1nc2ccc(C(=O)c3ccccc3)cc2[nH]1`, for which the result was inactive.

For `O=C(O)c1cccnc1`, the result was inactive.

As for `O=c1oc2c(O)c(O)cc3c(=O)oc4c(O)c(O)cc1c4c23`, the outcome was inactive.

For the molecule `Cc1noc(NS(=O)(=O)c2ccc(N)cc2)c1C`, the outcome was inactive.

On to `O=S(=O)(O)CCS`, for which the result was inactive.

Consider `CCCCOc1ccc(CC(=O)NO)cc1`, for which the outcome was inactive.

As to `Nc1nc(=S)c2[nH]cnc2[nH]1`, the outcome was inactive.
